# Compound activity (PubChem BioAssay)
# Shown are actives, neighbours in structure and some others; about 7.5% of the full set was active somewhere.
# TSHR antag = blocks TSH signaling through the human TSH receptor; P16473; AID 504810; TSHR-expressing cells, TSH-stimulated cAMP HTRF, 2 h; active compounds read low; activity change, negative = inhibition, % at 11.5 µM; actives 0.2% (n = 330,000);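 active means activity change below a set negative limit, meaning inhibition stronger than a set level, cut at about -70% in these data; inconclusive means activity change between two set negative limits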
#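 TSHR-expressing cells were treated with compounds, then stimulated with TSH at EC80 (4nM final) for 2 hours at 37 deg C. Cellular cAMP was measured by HTRF competition between lysate cAMP and cAMP-d2 for a cryptate-labelled anti-cAMP antibody.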
# RORgamma inh = inhibitors of mouse ROR gamma transcriptional activity | AID 2551 | actives 5.4% (n = 310,000) | Drosophila S2 Gal4-RORgamma UAS-luciferase reporter, 20 h | Potency, µM (top dose mostly 53.6 µM), most hits filed as inhibitors | P51450; further: nearly all actives have a fitted effect of over 60% in size
#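 Drosophila Schneider cells stably carrying a metallothionein-driven Gal4 DBD–ROR gamma fusion and a UAS-Photinus luciferase reporter were exposed to compound for 1 hr, then induced with copper sulfate (700 uM final) for 20 hr at ambient temperature before luminescence reading.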
# VP16 counter = Gal4-VP16 reporter inhibition counter-screen. Drosophila S2 Gal4-VP16 UAS-luciferase, luminescence, 20 h. actives 3.5% (n = 310,000). Potency, µM (doses to about 53.6 µM), most hits filed as inhibitors;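 further: Gal4-VP16 expression switched on by copper sulfate through the metallothionein promoter; nearly all actives have a fitted effect of over 50% in size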
# ELG1 DNA repair = blocks ELG1-dependent DNA repair in HEK293T cells; Potency, µM (doses to about 46.1 µM), hits mostly inhibitors; actives 2.3% (n = 330,000); AID 504467; HEK293T ELG1-luciferase reporter, luminescence, 16 h; DNA damage induced by 5-fluorouridine; further: nearly all actives have a fitted effect of over 55% in size
#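 In this reporter screen, reduction of luminescence relative to DMSO vehicle indicated activity. Compounds and 5-fluorouridine were added together to 2,000 cells per well, incubated for 16 hr at 37 °C, then developed with ONE-Glo.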
# B2AR arrestin = recruits beta-arrestin to the human beta2-adrenergic receptor | P07550 | beta-arrestin recruitment to beta2AR, cell-based reporter | Potency, µM (titrated, usually from 46.1 µM), usual class: activators | actives 0.02% (n = 330,000); further: nearly all actives have a fitted effect of over 65% in size
# Target sequence (P07550 whole entry, looked up): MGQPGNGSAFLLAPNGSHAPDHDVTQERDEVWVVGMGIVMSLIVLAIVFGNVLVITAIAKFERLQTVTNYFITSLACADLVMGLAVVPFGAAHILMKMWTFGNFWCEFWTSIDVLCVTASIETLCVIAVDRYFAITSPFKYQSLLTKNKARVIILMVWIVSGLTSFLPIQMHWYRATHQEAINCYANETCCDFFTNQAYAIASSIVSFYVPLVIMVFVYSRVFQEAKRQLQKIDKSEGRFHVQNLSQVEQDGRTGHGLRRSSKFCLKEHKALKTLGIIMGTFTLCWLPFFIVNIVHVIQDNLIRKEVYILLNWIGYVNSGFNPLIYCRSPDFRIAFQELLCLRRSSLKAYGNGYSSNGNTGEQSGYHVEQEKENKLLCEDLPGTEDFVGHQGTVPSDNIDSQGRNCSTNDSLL
# Numbers stand for hits; – = inactive; ? = inconclusive; · = no result shown; [ ] = remark or other dose. Unless noted, the call rests on the fitted dose curve; in most records, active means well fitted curve in the direction sought with a large enough effect; inconclusive means small, poorly fitted or top-dose-only effect, or another doubt; inactive means no such curve, though single readings can be large; an effect the other way counts as inactive or inconclusive.
SMILES,TSHR antag,RORgamma inh,VP16 counter,ELG1 DNA repair,B2AR arrestin
CSc1cccc(NC(N)=S)c1,–,–,–,–,–
CCOc1ccccc1C(=O)NCC(=O)OCc1csc(CC(=O)Nc2ccc(C)cc2)n1,–,·,·,–,–
COc1c2c(nc3ccccc13)O[C@H]([C@@](C)(O)CO)C2,·,–,–,·,·
COc1ccc2[nH]cc(S(=O)(=O)c3ccc(F)cc3)c(=O)c2c1,–,–,?,–,–
Cc1ccnc(NC(=S)NC(=O)c2ccco2)c1,–,4.47µM,?,?,–
C/C(CC(=O)Nc1cc(Cl)ccc1Cl)=N\NC(=O)c1ccccc1Br,–,?,–,–,–
CCOc1ccccc1Nc1nc(-c2sc(NC(=O)c3ccc([N+](=O)[O-])cc3)nc2C)cs1,–,6.3µM,?,–,–
Cc1ccc(C)c(S(=O)(=O)c2c(C)cc(C)[nH]c2=O)c1,–,–,–,–,–
Cc1sc(NC(=O)c2ccco2)c(CN2CCN(Cc3ccccc3)CC2)c1C,–,–,–,13µM,–
Cc1cc(Cl)n2ncc(-c3ccccc3)c2n1,–,16µM,?,?,?
Cc1cccc(NC(=O)c2nc[nH]c2C(=O)N[C@@H](CCCCNC(=O)OC(C)(C)C)C(=O)OC(C)(C)C)c1,–,6.31µM,15.8µM,14.6µM,–
CN(C)c1ncc2nc(-c3cccs3)c(=O)n(C[C@H]3CCCO3)c2n1,·,–,–,·,·
COc1ccc(-n2cc(-c3ccc(C)cc3)[n+]3c2SCC3)cc1,–,–,7.9µM,?,–
COc1nn(-c2ccccc2)c(=O)c(Cl)c1Cl,–,?,11µM,?,–
CCOc1ccc(/C=C2\SC(=S)N(CC(=O)N(CCO)C(C)(C)C)C2=O)cc1,–,7.08µM,11.2µM,–,–
Cc1ccc(C(=O)ONc2ccc(N=O)cc2)cc1,–,25µM,13µM,–,–
Oc1ccc(-c2n[nH]c(=S)n2-c2ccc3c(c2)OCCO3)c(O)c1,–,?,–,3.66µM,–
COc1ccc(N=c2cc(-c3ccc(OC)cc3)oc3ccccc23)cc1,–,–,–,23µM,–
O=C(Nc1nnc(SCc2ccc(Cl)cc2)s1)c1cnccn1,–,12.6µM,14.1µM,–,–
CCN(CC(O)CON=C1c2ccccc2-c2ccccc21)S(=O)(=O)c1ccc(C)cc1 (centres undefined),–,–,?,–,–
Cc1cc(C)c(C)c(S(=O)(=O)N2CCC(C(=O)N3CC(C)CC(C)C3)CC2)c1C (centres undefined),–,·,·,?,–
COc1ccc(NC(=O)c2cc([N+](=O)[O-])ccc2NC(=O)CNCc2ccccn2)c(OC)c1,–,?,–,–,–
Cc1cc(SCC(=O)NN=C2CCN(C(C)C)CC2)c(C)cc1Br,–,–,–,–,–
COc1ccc(-c2cn3c(C)c(C(=O)N4CCN(c5ccc(F)cc5)CC4)sc3n2)cc1,–,–,–,–,–
c1ccc2c(c1)OCCOCCOCCOCCO2,·,–,–,·,·
SMILES,TSHR antag,RORgamma inh,VP16 counter,ELG1 DNA repair,B2AR arrestin
O=c1c2c(nc3c(-c4ccc(Cl)cc4)c[nH]n13)CCC2,–,5.01µM,?,13µM,–
COCCn1c(=O)c(-c2ccc(Cl)cc2)nc2cnc(N(C)C)nc21,·,–,–,·,·
COc1ccc(CCCn2ncc3c2nc(N)n2nc(-c4ccco4)nc32)cc1,·,–,–,·,·
CN[C@H]1[C@@H](O)[C@@H](NC)[C@@H]2O[C@@]3(O)C(=O)C[C@@H](C)O[C@H]3O[C@H]2[C@H]1O,·,–[2.98 µM],–,·,·
Cc1ccc(Sc2ccccc2CN(C)C)c(N)c1,·,–,–,·,·
CC1(NC(=O)c2cc(Cl)nc3ccccc23)CCS(=O)(=O)C1 (centres undefined),–,·,·,–,–
O=C(C1CC1)N(Cc1nc2ccccc2c(=O)[nH]1)Cc1cccs1,–,?,–,–,–
CCOC(=O)CN1NC2(CCC(C(C)(C)C)CC2)NC1=S (centres undefined),–,10µM,?,–,–
CCOC(=O)Cn1nc(C)c(-c2ccccc2)c1N,–,–,–,–,–
Clc1cccc(N2CCN(Cc3ccc(Br)o3)CC2)c1,–,–,–,–,–
CCOc1ccc(S(=O)(=O)N2CCN(C(=O)CCC(=O)N3CCOCC3)CC2)cc1,–,·,·,–,–
Nc1ccc2nc(-c3ccccn3)[nH]c2c1,–,20µM,?,?,–
C=C(C)COc1ccc(-c2nc(N)ncc2-c2ccc(Br)cc2)c(O)c1,–,–,–,–,–
NNC(=S)Nc1ccccc1Cl,–,7.9µM,11µM,?,–
CCn1c2ccccc2c2cc(NC(=O)c3cccc(OC)c3)ccc21,–,?,–,–,–
C=CCNC(=O)c1cccc2c1C(=O)c1ccc(N3CCCC3)cc1S2(=O)=O,–,·,·,–,–
COc1ccccc1NC(=O)N1CCN(c2cc(-c3ccccc3)nc3ncnn23)CC1,–,–,–,13µM,–
S=C(NNc1ccc2ccccc2c1)NC1CCCCC1,–,2.8µM,2.8µM,?,–
COc1ccc([C@]23Cc4cc(OC)c(OC)cc4C(O2)C2=C(CCCC2=O)O3)cc1,·,–[10 µM],–[10 µM],·,–[9.22 µM]
CC(C)C[C@H](NC(=O)c1nc[nH]c1C(=O)NCc1ccccc1)C(=O)OC(C)(C)C,–,4.5µM,10µM,–,–
O=C(CNc1ccccc1Cl)Nc1cc(S(=O)(=O)N2CCOCC2)ccc1Cl,–,·,·,?,–
CC1=NN(c2nc(-c3ccccc3)cs2)C(=O)C1N=Nc1ccccc1 (centres undefined),–,7.08µM,–,–,–
COc1cc(/C=C/C(=O)NCC2CCCCC2)cc(OC)c1OC,–,–,–,–,–
CN(C)S(=O)(=O)c1ccc(NC(=O)CCNC(=O)c2ccc([N+](=O)[O-])cc2)cc1,–,–,–,–,–
OC1C=C2CCN3Cc4cc5c(cc4C(C1O)C23)OCO5 (centres undefined),·,?,11µM,·,·
SMILES,TSHR antag,RORgamma inh,VP16 counter,ELG1 DNA repair,B2AR arrestin
COc1ccccc1N1CCN(C(=O)c2ccc3c(=O)n(Cc4ccco4)c(=S)[nH]c3c2)CC1,–,6.3µM,?,?,–
COc1ccc(NC(=O)NC2(C(=O)N3CCCC(C)C3)CCCCC2)cc1 (centres undefined),–,–,–,?,–
CC[C@H](C)[C@H](NC(=O)CNC(=O)[C@H](CC(C)C)NC(=O)[C@H](CC(C)C)NC(=O)[C@H](CCC(N)=O)NC(=O)[C@H](CCC(N)=O)NC(=O)[C@H](CC(=O)O)NC(=O)[C@H](CCCCN)NC(=O)[C@H](CC(C)C)NC(=O)[C@H](Cc1ccc(O)cc1)NC(=O)[C@H](CCCNC(=N)N)NC(=O)[C@H](CCC(=O)O)NC(=O)[C@@H](NC(=O)[C@H](C)NC(=O)[C@H](CC(C)C)NC(=O)[C@@H](NC(=O)[C@@H](N)CCCNC(=N)N)[C@@H](C)CC)C(C)C)C(=O)N[C@@H](Cc1c[nH]c2ccccc12)C(=O)NCC(=O)N[C@@H](CS)C(=O)N[C@@H](CO)C(=O)O,·,–,–,·,·
CC(=O)Nc1cc(C(F)(F)F)ccc1Oc1cccc(Br)c1,–,?,13µM,–,–
Cc1ccc(NC(=S)Nc2ccc(OC(F)F)c(Cl)c2)cc1F,–,?,?,?,–
C/C(=N\NC(=O)c1ccc(O)cc1)c1cc2ccccc2o1,–,6.3µM,10µM,?,–
CCOC(=O)Nc1nnc(-c2ccccc2OC)s1,–,?,–,?,–
CC(C)c1ccc(NC(=S)Nc2cccc3ccccc23)cc1,–,3.55µM,7.08µM,?,–
COc1ccc(CNC(=O)CN2CCN(c3ccccc3O)CC2)cc1OC,–,–,–,–,–
Cc1ccc(C(C(=O)NCC2CCCO2)N(Cc2ccccc2)C(=O)c2ccc(-c3ccccc3)[nH]2)o1 (centres undefined),–,?,?,16µM,–
COc1ccc(CCNC(=S)Nc2cccc(C)c2)cc1,–,7.08µM,10µM,–,–
O=C(COc1ccccc1Br)c1ccc(O)cc1O,–,10µM,?,?,–
